In PubChem BioAssay AID652120 (NMMLSC, 2013):
Values without a mark were called inactive.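 How the source made its calls: active means viability below 50% at the top dose and a half-maximal effect concentration under 10 µM; inactive means the rest.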

Assay: NIH 3T3 cell cytotoxicity, dose response, cytotoxicity control for AML myeloid differentiation project, CellTiter-Glo, Powder Set01 subset01 (AID 652120)
Conditions: NIH 3T3 viability, ATP luminescence (CellTiter-Glo); series mostly up to 10 µM; viability: at the top concentration

Row | Structure (SMILES) | viability [%]
1 | O=C(O)c1cccnc1Nc1ccc(Cl)cc1 | 68.4
2 | O=C(CCNC(=O)c1ccc(Cl)cc1)NC1CCCc2ccccc21 (stereo not drawn) | 68.5
3 | Cc1ccc(Nc2nc(=O)c3cccnc3s2)c(Br)c1 | 67.7
